Results: PubChem BioAssay (Tox21)
Results filed as inconclusive are left out. A number with no mark means an inactive call. The call rests on the fitted dose curve; in most records, active means well fitted activation curve with a large enough effect in the signal ratio in the repeat runs (not every such curve was filed as active); inconclusive means weak or mixed curves; inactive means flat fitted curve, though single readings scatter; the % refers to the signal ratio.

Experiment: qHTS assay to identify small molecule agonists of the hypoxia (HIF-1) signaling pathway (AID 1224846)
Details: HRE-bla ME-180 cells, beta-lactamase ratio, 17 h; series mostly up to 76.8 µM; activation: at the top concentration
Procedure, shortened: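 In ME-180 cells bearing an HRE-bla construct, 17 h treatment with DMSO-dissolved compounds at 37C was followed by CCF4-AM loading to quantify reporter induction.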
On the % scale 0 is the no-effect control and ±100 the full control effect.

SMILES	activation
CC1=CC(=O)CCC1	0.132%
NC(CS)C(=O)O (stereo not given)	-0.429% [at 35.5 µM]
CCc1cc(S(=O)(=O)O)c2cc(C(C)C)cccc1-2	-0.276% [at 35.5 µM]
CCCCCCCCN(C)CCCCCCCC	-0.936%
CC(C)c1ccc2oc3nc(N)c(C(=O)O)cc3c(=O)c2c1	0.395% [at 35.5 µM]
CCN(CC)S(=O)(=O)c1ccc(C(=O)O)cc1	0.294% [at 35.5 µM]
Nc1cc(N)cc(C(=O)O)c1	0.215%
O=C1OC(=O)c2cc([N+](=O)[O-])ccc21	-0.5%
CNc1ncnc2nc[nH]c12	-0.141%
CCCCC=O	-0.0331%
N#CC1(O)CCCCC1	0.538%
Nc1nc2c(ncn2CCC(CO)CO)c(=O)[nH]1	-1.59% [at 35.5 µM]
CC(C)(C)OC(=O)N1C[C@@H](F)C[C@H]1C(=O)O	-0.333%
COc1ccc(COC=O)cc1	-0.755%
CC(C)(C)C(=O)/C=C/c1ccc(Cl)cc1	-1.32%
Nc1ccc2cc(S(=O)(=O)O)ccc2c1	-0.271%
O=C(O)CCNC(=O)c1ccc(N=Nc2ccc(O)c(C(=O)O)c2)cc1	-0.204% [at 35.5 µM]
CC1=CC(C)C(C=O)C(C)C1 (stereo not given)	0.034%
CCCC(C)CO (stereo not given)	-0.868%
CC(C)COC(=O)C(C)C	0.17%
